12-hLO inh: 12-hLO (ALOX12) enzyme inhibition; P18054; purified 12-hLO, xylenol orange hydroperoxide absorbance; Potency, µM (series often up to 57.1 µM), usual class: inhibitors; 0.12% of 150,000 active; AID 1452; note: nearly all actives have a fitted effect of over 55% in size
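Hydroperoxide output read as Fe(III)-xylenol orange absorbance, 573-to-405 nm ratio, after 30 min reaction with 40 uM arachidonic acid. Enzyme: 150 nM purified human 12hLO, 15 min compound preincubation; 25 mM Hepes pH 7.0, room temperature.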
IMPase Li cell: membrane-permeable IMPase blocker, potentiated with lithium. AID 1457. Potency, µM (titrated, usually from 59.4 µM), hits mostly inhibitors. CHO-M1 cells, IP1 TR-FRET (IP-One), carbachol + lithium. 0.35% of 210,000 active;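 note: IP1 builds up when IMPase is blocked and the TR-FRET signal falls; nearly all actives have a fitted effect of over 50% in size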
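IP1 accumulation measured by competitive TR-FRET in lysed CHO-M1 cells after 30 min compound exposure at 37C, with a small lithium addition to potentiate weak responses. Hill-equation AC50 from ratio and donor-channel data.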
NPSR antag: neuropeptide S receptor (human) antagonism, cAMP; CHO-NPSR cells, cAMP TR-FRET, antagonist mode; Potency, µM (highest dose often 38.3 µM), most hits filed as inhibitors; 1% of 220,000 active; AID 1461; note: nearly all actives have a fitted effect of over 50% in size
Target sequence (Q6W5P4 whole entry, looked up): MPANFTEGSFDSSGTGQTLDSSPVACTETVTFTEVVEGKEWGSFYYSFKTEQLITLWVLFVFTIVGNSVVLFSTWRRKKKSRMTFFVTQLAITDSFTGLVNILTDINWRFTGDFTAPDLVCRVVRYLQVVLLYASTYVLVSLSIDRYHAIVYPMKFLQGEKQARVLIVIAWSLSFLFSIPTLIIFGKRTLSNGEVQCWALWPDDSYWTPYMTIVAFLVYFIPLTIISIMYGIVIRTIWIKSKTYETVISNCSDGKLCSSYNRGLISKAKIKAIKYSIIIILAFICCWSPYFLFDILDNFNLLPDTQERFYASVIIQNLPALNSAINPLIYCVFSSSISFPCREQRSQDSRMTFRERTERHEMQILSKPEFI
ALDH1A1 inh: blocks purified human ALDH1A1 activity. Potency, µM (series often up to 75.3 µM), actives largely listed as inhibitors. AID 1030. Purified ALDH1A1, NADH fluorescence, propionaldehyde substrate. P00352. 7.3% of 220,000 active; active = well fitted inhibition curve with a large enough effect, not every such curve was filed as active; inconclusive = small, poorly fitted or top-dose-only effect, or another doubt; inactive = no such curve, though single readings can be large or run the other way
IMPase cell inh: IMPase inhibition in cells; P97697; CHO-M1 cells, IP1 accumulation, HTRF TR-FRET ratio; inhibition (IP1 accumulation), % at 46.1 µM; 120,000 tested, under 10 active; AID 901; active = well fitted curve in the direction sought with a large enough effect in the signal ratio, not every such curve was filed as active; inconclusive = small, poorly fitted or top-dose-only effect, or a change in a side signal; inactive = no such curve, though single readings can be large or run the other way; the % refers to the signal ratio;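 note: cells stimulated with carbachol in lithium chloride buffer; higher means more IMPase inhibition seen as more IP1 and lower FRET ratio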
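CHO-M1, 2000 cells/well, cultured 16–30 h; cpd up to 46 uM; carbachol (50 uM solution, stimulation buffer w/ 50 mM LiCl, pH 7.4), 30 min 37C; IP-One TR-FRET, 10 min RT; Ex 320/Em 665, 620; Hill-fit AC50.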
HPGD inh: inhibitors of human 15-hydroxyprostaglandin dehydrogenase (HPGD); 4.3% of 150,000 active; purified HPGD, NADH fluorescence kinetic, PGE2 substrate; AID 894; P15428; Potency, µM, hits mostly inhibitors; active = well fitted inhibition curve with a large enough effect, not every such curve was filed as active; inconclusive = small, poorly fitted or top-dose-only effect, or another doubt; inactive = no such curve, though single readings can be large or run the other way
Target sequence (P15428 whole entry, looked up): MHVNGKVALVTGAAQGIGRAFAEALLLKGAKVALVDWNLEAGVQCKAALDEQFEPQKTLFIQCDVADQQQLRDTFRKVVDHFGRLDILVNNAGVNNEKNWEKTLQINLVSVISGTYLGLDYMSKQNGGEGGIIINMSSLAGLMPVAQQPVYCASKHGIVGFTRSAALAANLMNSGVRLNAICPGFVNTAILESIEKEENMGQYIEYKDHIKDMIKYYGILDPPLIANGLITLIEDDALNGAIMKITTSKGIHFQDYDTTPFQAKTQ
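20 nM HPGD preincubated 15 min at room temperature with compound in 50 mM Tris-HCl pH 8, 0.01% Tween 20. Started with 1 mM NAD+ and 30 uM prostaglandin E2; NADH fluorescence (360/450 nm) read 5 times over 30-s intervals, last minus first.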
Numbers stand for hits; . = inactive; ? = inconclusive; / = no result given; ! = a repeat was not active; [ ] = another dose, or the depositor's remark. Rows were chosen to be rich in hits. Some 8.9% of all compounds tested hit in one or more screens of this group. Unless noted, calls come from the whole dose curve; as a rule, active = well fitted curve in the direction sought with a large enough effect; inconclusive = small, poorly fitted or top-dose-only effect, or another doubt; inactive = no such curve, though single readings can be large; an effect the other way counts as inactive or inconclusive.

SMILES	12-hLO inh	IMPase Li cell	NPSR antag	ALDH1A1 inh	IMPase cell inh	HPGD inh
O=C(CCC(=O)Nc1ccccc1)NNC(=O)c1ccco1	.	.	.	.	.	.
Cc1cccc(C)c1NC(=O)CSc1nnc(-c2ccco2)c(-c2ccco2)n1	.	.	.	7.1µM	.	28µM
COc1cccc(-c2cncnc2NCCc2cnc[nH]2)c1	.	.	/	.	/	.
CCNc1ccc(Br)cc(C(=O)/C=C/c2ccc3c(c2)OCO3)c1=O	?	.	.	18µM	.	?
CCCc1cc2c(c(=O)o1)C(O)C1OC1C2=O (stereo not drawn)	/	/	/	3.98µM	/	/
O=C(NNC(=O)C1CCCO1)c1ccc(Br)cc1 (stereo not drawn)	.	.	.	.	/	.
CN1CCN(C(=S)c2ccc(N(C)C)cc2)CC1	.	.	.	28µM	.	16µM
COc1ccccc1N1C(=O)N(C(C)=O)C2C1Nc1ccccc1N2C (stereo not drawn)	?	.	.	1.8µM	.	.
N#CC(=C=[N-])c1nc2ccccc2nc1-[n+]1cccc(NC(=O)c2ccccc2)c1	/	/	.	14.1µM!	/	/
Cc1cccc(Cn2c(Sc3nc(C)cs3)nc3c2c(=O)[nH]c(=O)n3C)c1	.	.	.	.	.	.
CCCNC(=O)Cc1c(OC)ccc2cc(Br)ccc12	.	?	.	.	/	.
CC(=C\c1ccco1)/C=C1/SC(=S)N(CC(=O)O)C1=O	/	/	.	/	/	/
O=C(CSc1nnc(-c2cnccn2)n1Cc1ccco1)c1ccc(Cl)cc1	.	.	.	?	.	?
O=C(CC(Nc1ccccc1)C(=O)O)c1ccccc1 (stereo not drawn)	.	.	.	1.8µM	.	.
Cc1cc(C)c(NC(=O)Cn2nc(-c3ccccc3)nc2-c2ccccc2)c(C)c1	.	.	.	.	/	.
C(=N\n1cnc2ccccc21)/c1cccnc1	.	.	.	.	.	.
CCS(=O)(=O)CCSc1nc(C)cc(C)n1	.	.	.	.	.	.
CC(Nc1ccc2c(c1)OCCO2)C(=O)Nc1ccc2c(c1)OCO2 (stereo not drawn)	/	.	.	.	/	/
O=C(NCc1ccc2c(c1)OCO2)C(=O)NC1CCCCC1	.	.	.	.	.	.
CCOC(=O)C1CCN(C(=S)Nc2ccc(S(N)(=O)=O)cc2)CC1	.	.	.	15µM	/	28.2µM
COc1cc(-n2nnnc2SC)c(OC)cc1Cl	/	.	.	.	/	/
COc1ccc(/C=C2\CN(Cc3ccccc3)C/C(=C\c3ccc(OC)cc3OC)C2=O)c(OC)c1	.	.	?	18µM	.	.
COc1ccc(C(=O)N2CCC[C@@]3(CCN(Cc4ccncc4)C3)C2)cc1	.	.	/	28µM	/	35µM
Cc1cc(C)cc(-n2c(C)cc(/C=N/NC(=O)CN(c3c(C)cccc3C)S(C)(=O)=O)c2C)c1	.	.	.	?	.	.
CN(C)c1cccc(NC2=CC(=[N+]3CCOCC3)CC(C)(C)C2)c1	.	.	.	28.2µM	.	?
SMILES	12-hLO inh	IMPase Li cell	NPSR antag	ALDH1A1 inh	IMPase cell inh	HPGD inh
CCOC(=O)C1CCN(C(=O)COC(=O)c2ccc(Br)o2)CC1	.	.	.	.	.	.
O=c1cc(-c2ccncc2)oc2ccccc12	.	.	.	.	.	.
O=C(CCc1ccccc1)NNC(=O)c1ccco1	.	.	.	.	.	28.2µM
CC1CCCC(NC(=O)COC(=O)Cc2ccc(Br)cc2)C1C (stereo not drawn)	/	.	.	.	/	/
N#Cc1sc2nc(-c3cccs3)cc(-c3ccccc3)c2c1N	.	10µM	.	?	.	?
COc1ccc2nc(SCC(=O)N3CCCCCC3)c(C#N)cc2c1	.	.	?	13µM	.	?
COc1cccc(-c2nnc(SCC(=O)N3CCCc4ccccc43)o2)c1	.	.	.	7.9µM	.	28µM
COc1ccc(CC(=O)OCCN(C)C)cc1	.	.	.	.	.	.
CCn1ncc(CN2CCN(Cc3cccc(OC)c3)C(CCO)C2)c1C (stereo not drawn)	/	.	.	.	/	/
Cc1cc(N2CCN(c3nnnn3-c3ccccc3)CC2)n2ncnc2n1	.	.	.[7.67 µM]	22.4µM	.	.
CCOc1ccc(/C=C2/SC(=O)NC2=S)cc1	.	.	.	?	/	13µM
CCOC(=O)C1CCCN(C(c2ccccn2)c2c(C)[nH]c3ccccc23)C1 (stereo not drawn)	/	.	.	?	/	/
COc1ccc(-n2nc(C(=O)O)c3ccccc3c2=O)c(OC)c1	.	.	.	.	.	.
COc1ccc(OC)c(S(=O)(=O)N2CCC(C(=O)NCCc3ccccc3)CC2)c1	.	.	.	5.01µM	.	.
Cc1cc(Cl)ccc1Oc1nccc(N(C)C)c1C#N	.	.	.	.	.	.
COCCN=C1Sc2nc3cc(C)c(C)cc3cc2CN1Cc1cccs1	/	/	.	/	/	/
Cc1ccc(C(=O)CSc2nnc(COc3cc(C)cc(C)c3)o2)cc1	.	.	.	?	.	.
C=C(C(=O)c1ccccc1)C(C)CC(=O)c1ccccc1 (stereo not drawn)	.	.	.	?	.	28µM
O=C(COc1c(Br)cc(Br)c2cccnc12)N1CCc2ccccc2C1	.	?	.	11µM	.	18µM
Cn1c(=O)c2c(ncn2CC(=O)Nc2nc3ccc(F)cc3s2)n(C)c1=O	.	.	.	.	.	.
Cc1ccc(NC(=O)c2cc(N3C(=O)C=CC3=O)ccc2Cl)cc1C	.	.	?	2.24µM	.	3.16µM
O=C(NCc1ccc2c(c1)OCO2)c1ccc(N2CCCCCC2)c([N+](=O)[O-])c1	.	.	.	10µM	.	14.1µM
Cc1ccc(NC(=O)c2oc3ccccc3c2NC(=O)c2ccc3c(c2)OCO3)cc1	.	.	.	?	.	?
Cc1nc2nc[nH]n2c(=O)c1CCOC(=O)c1c(F)cccc1F	/	.	.	?	/	/
CC(=O)Cn1ncc(Br)c(Br)c1=O	/	.	.	3.5µM	/	/
Cc1scc(C(=O)N2CCN(c3ccc(Cl)cc3)CC2)c1C	/	.	.	20µM	/	/
O=C(CSc1nnc(-c2ccccn2)n1Cc1ccco1)c1ccccc1	.	.	.	.	?	.
COC(=O)c1ccc(NC(=O)c2ccccc2)o1	.	.	.	.	.	32µM
O=C(NCCc1ccccc1)C(=O)NCC1CCCO1 (stereo not drawn)	.	.	.	.	.	.

Bioassay records from PubChem BioAssay.
